Where “and” joins values, the source holds several entries; their conditions need not be identical. Identical values can stand only once. In all, about 280,000 compounds went through this assay and about 820 (0.29%) were called active. Where a call stands in place of a potency, no number is given. Inconclusive results (about 1%) are left out. The call rests on the fitted dose curve; in most records, active means well fitted curve in either direction with a large enough effect; inconclusive means small, poorly fitted or top-dose-only effect; inactive means flat fitted curve, though single readings scatter. This excerpt belongs to a sample that is enriched for actives. More than one record can exist for a structure, and the calls need not agree.
Potency means the concentration at half of the fitted maximal effect; tags describe the fitted curve by direction and shape or compound fluorescence and quenching.

The assay can be described thus: Total Fluorescence Counterscreen for Inhibitors of the Interaction of Thyroid Hormone Receptor and Steroid Receptor Coregulator 2. The following applies: TRb/SRC2 Texas Red total fluorescence interference; series mostly up to 106 µM. The source says: NIH Molecular Libraries Probe Production Network [MLPCN]
NIH Chemical Genomics Center [NCGC]
Assay Provider: R. Kip Guy, St. Jude Children's Research Hospital
Thyroid receptor (TR) regulates many homeostatic processes including basal metabolism, cardiovascular function, body weight, and lipid trafficking. TR modulators are potential therapeutics for obesity and hyperlipidemias but current thyroid analogs have undesirable side effects, particularly cardiac stimulation. To identify inhibitors that specifically prevent the interaction of TR with the steroid receptor […] 2 (SRC2), a fluorescence polarization assay was screened. This assay detects interaction of the ligand-binding domain of human TRb with a Texas Red labeled SRC2 peptide, corresponding to a 20 amino acid region of the nuclear receptor interaction domain (Arnold et al., 2006). Total fluorescence (555 nm excitation and 632 nm emission) was measured to identify potential fluorescent and light absorbing compounds. Such compounds may be artifacts that interfere with the fluorescence polarization assay.
Arnold, L. A.; Estebanez-Perpina, E.; Togashi, M.; Shelat, A.; Ocasio, C. A.; McReynolds, A. C.; Nguyen, P.; Baxter, J. D.; Fletterick, R. J.; Webb, P.; Guy, R. K. A high-throughput screening method to identify small molecule inhibitors of thyroid hormone receptor coactivator binding. Sci STKE 2006, p 13.
NCGC Assay Protocol Summary:
For screening, 5 uL/well 0.6 uM TRb and 20 nM SRC2 Texas Red in protein buffer (20mM Tris hydrochloride, 100mM NaCl, 10% glycerol, 1mM EDTA, 0.01% NP-40, 1mM DTT, 1uM T3 and 5% DMSO) was dispensed into black solid 1536-well plates (Grenier) using a solenoid-based dispenser. Following transfer of 23 nL compound or DMSO vehicle by a pin tool, the plates were centrifuged 15 s at 1000 RPM and incubated 5 hr at ambient temperature. The plates were read by an Envision (Perkin Elmer) to detect fluorescence polarization of SRC2 Texas Red (555 nm excitation and 632 nm emission). Data were normalized to unbound (all components except TRb) and bound SRC2 Texas Red controls. Total fluorescence (TF) was calculated as follows: TF = S + 2P where S and P are fluorescence readings in the parallel and perpendicular channels, respectively.
Keywords: NIH Roadmap, MLPCN, MLI, MLSMR, qHTS, NCGC, qHTS, thyroid hormone receptor, steroid receptor coactivator, fluorescence polarization
On to `COc1ccc(-c2nn(CC(=O)Nc3ccccc3F)c3c2cnc2ccc(F)cc23)cc1`, for which the Potency result is “inactive”.
The same measure for `CCOc1cc(NC(=O)c2ccco2)c(OCC)cc1NC(=O)COc1ccccc1`: “inactive”.
Turning to `COc1cc(OC)c(-n2cc(-c3ccc(Cl)cc3)[nH]c2=O)cc1Cl`, the Potency was 126 µM [quencher] (active).
On to `CC(C)(C)c1ccc(C(=O)NCC(c2ccc(Cl)cc2)N2CCOCC2)cc1` (stereo unspecified), for which the Potency is 10 µM [quencher] (active).
The same measure for `O=S(=O)(c1ccc(C2CCCCC2)cc1)N1CCN(c2ccc(Cl)c(Cl)c2)CC1`: “inactive”; for `Cn1c2ccccc2c(=O)c2c(O)cccc21`: “inactive”; for `COc1cccc(CC2(CO)CCCN(CC3=Cc4cc(OC)ccc4OC3)C2)c1` (stereo unspecified): “inactive”.
The same measure for `COc1ccc(-c2c(C)nn3c(N4CCC(C(=O)NCCC(C)C)CC4)cc(C)nc23)cc1OC`: “inactive”.
The same measure for `CCOCCCNC(=O)c1c(NC(=O)Cc2coc3ccc(C)cc23)sc2c1CCC2`: 35.5 µM [quencher] (active); for `COC(=O)c1ccc(CSc2nncn2C)cc1`: “inactive”.
`COc1ccc2c(c1)C(SCC(=O)NCc1ccccc1)CC(C)(C)O2` (stereo unspecified): the Potency result is “inactive”.
Then `COc1ccc2c(CN3CCN(S(=O)(=O)c4cccs4)CC3)cc(=O)oc2c1`, with “inactive”; and `CCCCNC(=O)c1ccc2c(c1)NC(=O)C(C(C)C)N2` (stereo unspecified), with 0.0562 µM [quencher] (active); and `CC(C)Sc1oc(-c2cccs2)nc1S(=O)(=O)c1ccc(Cl)cc1`, with “inactive”.
The same measure for `C=Cc1ccc(Cn2c(C(=O)O)c(CNC3CCCC3)c3ccc(C)cc32)cc1`: “inactive”; for `CN(C)S(=O)(=O)c1cccc(NC(=S)N/N=C/C(=O)c2ccccc2)c1`: 4.47 µM [quencher] (active).
Then `O=C(COc1ccc(Cl)cc1)Nc1ccccc1OCc1cc(=O)n2ccccc2n1`, with “inactive”.
In the case of `Cc1ccc(CN2CCCn3nc(C(=O)NCc4ccccc4Cl)cc3C2=O)cc1`, the Potency result is “inactive”.
Then `O=C(NCC(c1ccc(Cl)cc1)N1CCOCC1)c1ccccc1F` (stereo unspecified), with “inactive”.
The same measure for `Cc1c(Cl)cccc1NC(=O)C1CCCN(c2ncnc3onc(C)c23)C1` (stereo unspecified): “inactive”; for `Cn1c(=O)n(C)c2cc(C(=O)Nc3ccc4c(c3)OCO4)ccc21`: “inactive”; for `O=C(NCCc1ccccc1)c1ccc2c(c1)N(Cc1ccccc1)C(=O)c1ccccc1S2(=O)=O`: “inactive”.
The same measure for `O=C(c1ccco1)n1nc(-c2ccc(Cl)cc2)nc1NCc1ccccc1`: “inactive”; for `CCOc1cccc(C(=O)Nc2nnc(S(=O)(=O)N(C)c3ccc(C)cc3)s2)c1`: “inactive”.
As to `O=C(NCC(c1ccc2c(c1)OCO2)N1CCN(c2ccccc2)CC1)C(=O)Nc1ccccc1F` (stereo unspecified), the Potency result is “inactive”.
Consider `CN(C)c1ccc(N/C=C/C(=O)C(F)(F)F)cc1`, for which the Potency was 44.7 µM [fluorescent] (active).
The same measure for `COc1ccc(N2CCN(c3nc(-c4ccccc4F)nc4ccccc34)CC2)cc1`: “inactive”; for `CC(C)(C)OC(=O)N1CCC(c2c(C(=O)Nc3ccc4c(c3)OCO4)cnn2-c2ccccc2)CC1`: “inactive”; for `Cc1ccc(-n2c(SCC(=O)c3ccccc3)nc3c([nH]c4ccccc43)c2=O)cc1`: “inactive”.
The same measure for `CC(C)CCCCCOC(=O)CS`: “inactive”; for `O=C(/C=C/Nc1ccccc1OC(F)(F)F)C(F)(F)F`: “inactive”.
For the molecule `Cn1c(SCC(=O)N2CCCc3ccccc32)ncc(C(=O)Nc2ccc(F)cc2)c1=O`, the Potency result is “inactive”.
As for `CCCC/C=C/CCCCO`, the Potency entry is “inactive”.
Regarding `CCOC(=O)c1ccc2c(c1)N(Cc1cccc(OC)c1)C(=O)c1ccccc1S2(=O)=O`, the Potency entry is “inactive”.
The same measure for `CCOc1cccc(NC(=O)c2ccc(F)c(S(=O)(=O)N(CC)c3cccc(C)c3)c2)c1`: “inactive”; for `Cc1c(NC(=O)C(C)(C)C)cccc1-c1nc2ccccc2s1`: “inactive”; for `CCOc1ccccc1CNC(=O)C1CCCN(S(=O)(=O)c2ccc3c(ccn3C)c2)C1` (stereo unspecified): “inactive”.
Then `CCCn1c2ccccc2c2cnn(CC(=O)N(C)c3ccccc3CC)c(=O)c21`, with “inactive”.
The same measure for `O=C(Oc1ccc([N+](=O)[O-])cc1)c1ccc(Cl)c(S(=O)(=O)N2CCCCC2)c1`: 0.316 µM [quencher] (active); for `Cc1ccccc1-c1nc2scc(CCNC(=O)C(=O)Nc3ccc(F)cc3F)n2n1`: “inactive”.
Take `Cc1ccc(C)c(Oc2c(C(F)(F)F)oc3c(CN4CCN(C)CC4)c(O)ccc3c2=O)c1`: the Potency result was “inactive”.
Then `O=C(Nc1ccc(OC(F)(F)F)cc1)c1cc2c(=O)n3ccccc3nc2s1`, with “inactive”.
Turning to `CCC(C(=O)NCc1ccc(OC)cc1)n1nc(C)n2c(cc3occc32)c1=O` (stereo unspecified), the Potency result is “inactive”.
Turning to `COc1ccc(-c2cn(-c3ccc(OC)cc3)c(=S)[nH]2)cc1`, the Potency result is “inactive”.
Then `O=C(Nc1ccc2c(c1)OCO2)c1ccc(N2C(=O)c3ccccc3C2=O)cc1`, with 0.0079 µM [quencher] (active).
Take `CCS(=O)(=O)N1CCc2cc(C(=O)NCc3ccc(C)cc3)ccc21`: the Potency entry is “inactive”.
The same measure for `CCCSc1ncc(Cl)c(C(=O)Nc2sc3c(c2C(=O)NCCOC)CCCC3)n1`: 0.1 µM [quencher] (active).
Then `CCC(=O)N1N=C(c2ccc(OC)cc2)CC1c1cn(-c2ccccc2)nc1-c1cccs1` (stereo unspecified), with “inactive”.
The same measure for `CCCCn1cc(S(=O)(=O)c2ccc(OCC)cc2)c(=O)c2cc(OC)c(OC)cc21`: “inactive”.
Regarding `Cc1ccc(Cn2c(CNC(=O)Cc3cccc(C)c3)nc3cccnc32)cc1`, the Potency entry was “inactive”.
Consider `CCOC(=O)c1ccc(NC(=O)CCS(=O)(=O)c2ccc(C)cc2)cc1`, for which the Potency result is “inactive”.
Then `CCOc1ccc(CCNC(=O)C(CC)n2nc(C)n3c(cc4sccc43)c2=O)cc1OCC` (stereo unspecified), with “inactive”; and `COCCOC(=O)c1sc(=S)n(CCOC)c1N`, with 50.1 µM [fluorescent] (active).
`COc1cccc(CNC(=O)c2ccc3c(c2)sc2nc(-c4cccc(OC)c4)cn23)c1`: the Potency result is “inactive”.
`COc1cc(OC)cc(-c2nc3nc(C)c(CCC(=O)Nc4ccccc4)c(C)n3n2)c1`: the Potency entry is “inactive”.
In the case of `Cc1ccc(C(=O)Nc2cc3c(cc2N2CCCC2)n(C)c(=O)c(=O)n3C)cc1`, the Potency result is “inactive”.
The same measure for `Cc1cccc(-n2ccnc2SCC(=O)Nc2cccc3ccccc23)c1C`: “inactive”; for `Oc1c(Cl)cc(Cl)c(Cl)c1Cc1c(O)c(Cl)cc(Cl)c1Cl`: “inactive and 44.7 µM [quencher] (active)”; for `CCOC(=O)C1CCN(c2nc3c(S(=O)(=O)c4ccc(CC)cc4)nnn3c3ccc(Cl)cc23)CC1`: “inactive”.
The same measure for `Cc1ccc(C)c(N2CCN(S(=O)(=O)c3ccc4c(c3)C(C(C)C)C(=O)N4)CC2)c1` (stereo unspecified): “inactive”.
With `CCOc1ccccc1NC(=O)Cn1c(=O)n(-c2cccc(C)c2)c(=O)c2c1c1cc(OC)ccc1n2C`, the Potency result is “inactive”.

These data come from PubChem BioAssay AID1479 (National Center for Advancing Translational Sciences (NCATS), 2009).
